Laboratory results as given in PubChem BioAssay (NCI).
About 83,000 compounds went through this panel and 20% of them were active in at least one assay; those are over-represented in the sample as a whole.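 Negative percent growth values reflect cell death: -40 means 40% of the cells present at the start died, and -100 means all died.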 Active and inactive are the calls of the source. The calls were made as follows: active = growth percent below 10; inactive = the rest.

What was measured:
Test in all cases: NCI-60 one-dose screen, 48 h (100 = growth as untreated, 0 = no growth, -100 = all killed)
Conditions in all cases: 10 µM unless noted
[1] = system: NCI-H23 lung
[2] = system: NCI-H226 lung
[3] = system: NCI-H322M lung
[4] = system: HOP-62 NSCLC
[5] = system: NCI-H460 lung
[6] = system: HOP-92 NSCLC
[7] = system: A549/ATCC NSCLC
[8] = system: 786-0 renal
[9] = system: COLO 205 colon
[10] = system: NCI-H522 lung

Measured: growth

CCc1ccc(C2=C/C(=C/c3ccc(Cl)cc3)C(=O)N2CCc2ccc(S(N)(=O)=O)cc2)cc1
active: [5] 2.69% | [9] -35.4%
inactive: [1] 34.4% | [2] 29.2% | [3] 54.3% | [4] 34.1% | [6] 15.1% | [7] 13.7% | [8] 40%

Oc1ccccc1/C=N/c1ccccn1
inactive: [1] 220% | [2] 107% | [3] 132% | [4] 112% | [5] 112% | [6] 76.9% | [7] 104% | [8] 158% | [9] 85.7%

Nc1nccc2c1ccn2-c1ccc(NC(=O)c2ccc(N3CCOCC3)c(C(F)(F)F)c2)cc1
active: [4] -43% | [5] 1.76% | [6] -25% | [8] -45.5% | [9] -54.7%
inactive: [1] 33% | [2] 63.1% | [3] 38.9% | [7] 11.9%

C[C@]12CC[C@@H]3c4ccc(O)c(N)c4CC[C@H]3[C@@H]1CC[C@@H]2O
inactive: [1] 101% | [2] 112% | [3] 114% | [4] 143% | [5] 102% | [6] 140% | [7] 99.9% | [8] 118% | [9] 123%

C=CC(=O)NC(=O)Nc1ccccc1Cl
inactive: [1] 103% | [2] 94.2% | [3] 90.2% | [4] 89.8% | [5] 102% | [6] 86.2% | [7] 75.4% | [8] 74.3% | [9] 88.9%

OCc1cn(-c2ccc(Cl)cc2)nc1-c1ccc(O)cc1
inactive: [1] 96.7% | [2] 96.9% | [3] 85.8% | [4] 81.9% | [5] 106% | [6] 136% | [7] 90.1% | [8] 93.4% | [9] 115%

Cc1cc(NC(=O)c2cccc(C(F)(F)F)c2)ccc1-n1ccc2c(NC(=O)c3ccccc3)nccc21
inactive: [1] 94.6% | [2] 112% | [3] 77.4% | [4] 87.4% | [5] 116% | [6] 123% | [7] 86.8% | [8] 102% | [9] 113%

O=C1c2ccccc2C(=O)c2c(NCCN=Cc3c(O)ccc4ccccc34)cccc21
inactive: [1] 92.9% | [2] 91.7% | [3] 91.4% | [4] 47% | [5] 88.7% | [6] 37.9% | [10] 84.7% | [7] 19.9% | [9] 85.3%

Cc1ccc(=O)n(-c2ccc(Br)cc2F)c1
inactive: [1] 98.4% | [2] 85.4% | [3] 102% | [4] 94% | [5] 110% | [6] 77.3% | [7] 98.7% | [8] 99.5% | [9] 110%

N#CC1=C(N)Oc2c(ccc3ccccc23)C1c1cc(=O)oc2ccc(Cl)cc12 (stereo not given)
active: [5] 8.96% | [9] -16.4%
inactive: [1] 32.9% | [2] 98.3% | [3] 44.2% | [4] 33.3% | [6] 87.5% | [7] 26.6% | [8] 29.4%

CC1(C)N=C(N)N=C(N)N1c1ccc(OCC(=O)Nc2ccccc2)c(Cl)c1
inactive: [1] 24% | [2] 99.7% | [3] 40.2% | [5] 15.3% | [6] 13.4% | [7] 11.2% | [9] 82.9%
active: [4] -3.64% | [10] -7.05%

Clc1ccc2c(NCCNc3nc(Cl)nc4ccccc34)ccnc2c1
active: [1] -61.7% | [2] -80% | [3] -26.4% | [4] -68.6% | [5] -65.4% | [6] -67.6% | [7] -88% | [8] -94.1% | [9] -85.8%

Cc1cc(N2CCOCC2)nc(N(CCNc2ccnc3cc(Cl)ccc23)Cc2ccco2)n1
active: [8] 5.93% | [9] -4.11%
inactive: [1] 58% | [2] 60.5% | [3] 41.8% | [4] 36.5% | [5] 47.3% | [6] 46.7% | [7] 50.7%

c1ccc2c(c1)Oc1cccnc1-n1nccc1-2
inactive: [1] 97.8% | [2] 77.3% | [3] 102% | [4] 104% | [5] 103% | [6] 90% | [7] 99.6% | [8] 103% | [9] 119%

CC1(C)CC(=O)C2=C(C1)OC1=C(C(=O)CC(C)(C)C1)C2c1ccc(OCc2cn(-c3ccc(F)cc3F)nn2)cc1
inactive: [1] 102% | [2] 88.9% | [3] 105% | [4] 116% | [5] 100% | [6] 107% | [7] 84.3% | [8] 120% | [9] 101%

CN(C)c1ccc(/C=c2\s/c(=C\C(=O)C(C)(C)C)[nH]c2=O)cc1
inactive: [1] 98% | [2] 101% | [3] 86.7% | [4] 101% | [5] 104% | [6] 94.5% | [7] 79.7% | [8] 93.2% | [9] 97.7%

CS(=O)(=O)Nc1cccc(-c2ccc3ncnc(Nc4ccc(F)c(Cl)c4)c3c2)c1
inactive: [1] 42.6% | [2] 44.5% | [3] 15% | [4] 39.8% | [5] 20% | [6] 34.6% | [7] 25.3%
active: [8] -6.08% | [9] -33.3%

O=C(N/N=C/c1ccccc1O)c1ccccc1O
inactive: [1] 37.5% | [2] 67% | [3] 32.6% | [4] 42.1% | [5] 13.2% | [6] 56.5% | [7] 45.4% | [8] 25.8% | [9] 55.5%

Cc1cn(-c2nc3c(c(NCc4ccccc4)n2)COCC3)c2cccc(C(N)=O)c12
inactive: [1] 58.8% [0.5 µM] | [2] 56.4% [0.5 µM] | [3] 98.8% [0.5 µM] | [4] 76.3% [0.5 µM] | [5] 45.8% [0.5 µM] | [6] 87.7% [0.5 µM] | [7] 84% [0.5 µM] | [8] 40.9% [0.5 µM] | [9] 87.8% [0.5 µM]

C=C1C(=O)O[C@H]2[C@H]1CC/C(COC(=O)c1cccc3ccccc13)=C\CC[C@@]1(C)O[C@@H]21
inactive: [3] 36.8%
active: [1] 0.789% | [2] -79.9% | [4] -45.7% | [5] 7.53% | [6] -67.9% | [7] -55% | [8] -77.9% | [9] -70.7%

CSc1ccc(C(=O)C[n+]2cccc(C)c2)cc1
inactive: [1] 102% | [2] 94.3% | [3] 102% | [4] 107% | [5] 109% | [6] 105% | [7] 105% | [8] 100% | [9] 109%

Cc1ccc2c(c1)Nc1ccc(C)cc1C2(C)C
inactive: [1] 94.9% | [2] 98.3% | [3] 114% | [4] 78.9% | [5] 109% | [6] 81.1% | [7] 93.1% | [8] 84.7% | [9] 84.3%

Cc1cc(SCc2ccc(Cl)cc2Cl)nc(SCc2ccc(Cl)cc2Cl)n1
inactive: [1] 98.2% | [2] 96% | [3] 96.5% | [4] 108% | [5] 104% | [6] 112% | [7] 96.6% | [8] 103% | [9] 113%

CC(C(C(=O)N1CCCCC1)N1CCCCC1)N1CCCCC1 (stereo not given)
inactive: [1] 107% | [2] 109% | [3] 119% | [4] 96.7% | [5] 114% | [6] 112% | [7] 94% | [8] 108% | [9] 118%

O=C(CSc1nnc(-c2ccccc2)o1)Nc1ccc(C(=O)/C=C/c2ccccc2)cc1
inactive: [1] 77.6% | [2] 85.4% | [3] 71.1% | [4] 72.4% | [5] 48.4% | [6] 60.6% | [7] 60.3% | [8] 84.8% | [9] 79.2%

O=C(Nc1ccc(-n2ccc3c(NC(=O)c4ccccc4)ncnc32)cc1)Nc1ccc(Cl)c(C(F)(F)F)c1
inactive: [3] 36% | [4] 20.1% | [8] 37% | [9] 17.4%
active: [1] -28.2% | [2] 8.8% | [5] -62.2% | [6] -8.52% | [7] -62.9%

CC1CCC(C(C)C)C(NN)C1 (stereo not given)
inactive: [1] 106% | [2] 88% | [3] 91.2% | [4] 96% | [5] 108% | [6] 110% | [7] 80.6% | [8] 98.8% | [9] 103%

COc1ccc(C2CC(c3cc(Cl)c(C)cc3OC)=NN2c2ccc(S(N)(=O)=O)cc2)cc1OC (stereo not given)
inactive: [1] 75.8% | [2] 81.3% | [3] 104% | [4] 87.8% | [5] 89.8% | [6] 101% | [7] 73.2% | [8] 92.3% | [9] 101%

CCCc1nn2c(CCC(=O)c3nc4ccc([N+](=O)[O-])cc4[nH]3)nnc2s1
inactive: [1] 94.4% | [2] 102% | [3] 97.9% | [4] 106% | [5] 104% | [6] 114% | [7] 99.9% | [8] 108% | [9] 112%

Cc1ccc(-c2cn3cc([N+](=O)[O-])ccc3n2)cc1
inactive: [1] 83.5% | [2] 72.2% | [3] 95.9% | [4] 91.4% | [5] 97.6% | [6] 110% | [7] 85.5% | [8] 91.9% | [9] 94.4%
